# A selection: hits, their analogues and other compounds. The true share with any hit is near 2.5%.
# MEKK2wt PB1 HTS = raises or lowers MEK5 binding to wildtype human MEKK2 PB1 domain. Q9Y2U5. bead flow cytometry, Alexa488-MEK5 binding to MEKK2 WT; actives lie on both sides. binding response (% of control), % at 10 µM. actives 1.1% (n = 290,000); in the data active means binding response below about 67% or above about 130%
# MEKK3 PB1 HTS = MEKK3-MEK5 PB1 interaction, increase or decrease | binding response (% of control), % at 10 µM | bead-based flow cytometry, Alexa488-MEK5 binding to MEKK3; actives lie on both sides; 0 = blocked by unlabeled MEK5, 100 = vehicle | Q99759 | actives 1.4% (n = 290,000) | AID 1529;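 active means binding response more than 3 SD above or below the average of its plate-row segment, actives on both sides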;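 further: Alexa488 bead fluorescence after subtracting the streptavidin-only scavenger bead signal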
# MEKK2 mut-MEK5 = signal of MEK5 binding to mutant human MEKK2 PB1 domain; bead flow cytometry, Alexa488-MEK5 binding to MEKK2 mutant; percent response, % at 10 µM; actives 0.35% (n = 290,000); AID 1530; in the data active means percent response above about 24%, passing the limit was not always enough
# GRK2 inh = inhibitors of human GRK2 displacing RNA aptamer; P25098; actives 0.59% (n = 330,000); bead flow cytometry, FAM-aptamer displacement from GRK2; inhibition of aptamer binding, % at 10 µM;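 active means inhibition of aptamer binding above 40%, roughly 3 SD of noise, on plates passing a quality check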;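 further: median bead fluorescence of bound FAM aptamer so fluorescent compounds give negative values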
# Target sequence (P25098 whole entry, looked up): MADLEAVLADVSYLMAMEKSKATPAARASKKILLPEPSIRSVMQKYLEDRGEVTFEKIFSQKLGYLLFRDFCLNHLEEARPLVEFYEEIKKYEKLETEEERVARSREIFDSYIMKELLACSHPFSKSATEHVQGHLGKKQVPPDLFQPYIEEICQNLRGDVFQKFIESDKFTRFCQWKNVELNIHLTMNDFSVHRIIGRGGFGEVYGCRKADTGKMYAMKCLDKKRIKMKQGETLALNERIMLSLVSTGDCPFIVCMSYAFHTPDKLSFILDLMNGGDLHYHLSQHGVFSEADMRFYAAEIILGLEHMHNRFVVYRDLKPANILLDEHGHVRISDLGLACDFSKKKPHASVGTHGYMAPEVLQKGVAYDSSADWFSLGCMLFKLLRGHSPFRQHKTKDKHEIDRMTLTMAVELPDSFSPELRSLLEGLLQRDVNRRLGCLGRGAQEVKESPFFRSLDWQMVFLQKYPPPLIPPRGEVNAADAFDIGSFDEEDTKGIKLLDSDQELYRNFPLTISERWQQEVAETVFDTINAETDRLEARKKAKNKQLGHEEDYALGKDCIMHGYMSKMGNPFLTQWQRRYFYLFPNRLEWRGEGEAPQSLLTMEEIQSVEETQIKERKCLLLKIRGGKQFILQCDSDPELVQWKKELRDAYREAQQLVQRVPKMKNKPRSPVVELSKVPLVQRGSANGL
# MEKK2wt confirm = raises or lowers MEK5 binding to wildtype human MEKK2, retest. AID 1892. bead flow cytometry, Alexa488-MEK5 binding to MEKK2 WT; actives lie on both sides. binding response (% of control), % at 10 µM. actives 2.4% (n = 5,900). shares compounds with MEKK3 PB1 HTS; in the data active means binding response below about 16% or above about 210%; inactive means in between
# MEKK2mut-MEK5 = signal of MEK5 binding to mutant human MEKK2, retest; shares compounds with MEKK3 PB1 HTS; bead flow cytometry, Alexa488-MEK5 binding to MEKK2 mutant; percent response, % at 10 µM; actives 2% (n = 5,900); in the data active means percent response mostly above about 71%, no sharp cut-off; inactive means mostly below about 38%;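 further: higher means compound restores mutant binding toward wildtype level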
# MEKK3-MEK5 inh = confirmation of inhibitors of MEK5 binding to human MEKK3 | shares compounds with MEKK3 PB1 HTS | bead flow cytometry, Alexa488-MEK5 binding to MEKK3; stronger effect = lower value | binding response (% of control), % at 10 µM | actives 1.8% (n = 5,900) | AID 1894;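 active means binding response below 72% of control, or above a set upper limit, though filed actives all read lower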;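 further: 100% = DMSO only wells and 0% = binding blocked by excess unlabeled MEK5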
# Starred values were filed as active, the others as inactive; x = no result shown; ! = not active in a repeat; [ ] = another dose, or the depositor's remark.
SMILES,MEKK2wt PB1 HTS,MEKK3 PB1 HTS,MEKK2 mut-MEK5,GRK2 inh,others
O=C(Nc1nccs1)c1c(O)c2c(n(Cc3ccco3)c1=O)CCCC2,-4.0*,108,5,1,
COc1cc2c3cc1Oc1c(OC)c(OC)cc4c1[C@H](Cc1ccc(cc1)Oc1cc(ccc1O)C[C@H]3N(C)CC2)N(C)CC4,x,x,x,0,
O=C(Nc1cccc(Cl)c1)c1c(O)c2c(n(Cc3ccco3)c1=O)CCCC2,95,100,-1,4,
N#CC(C#N)=C(N)c1cccnc1,57,46*[inhibitor],-45,1,MEKK2wt confirm=98;MEKK2mut-MEK5=-6;MEKK3-MEK5 inh=97
O=C1NC(=O)C(=Cc2coc3ccccc3c2=O)C(=O)N1,282*,121,184*,5,MEKK2wt confirm=99;MEKK2mut-MEK5=-2;MEKK3-MEK5 inh=103
Cc1cccc(N2C(=O)NC(=O)/C(=C\c3ccc4c(c3)CCCN4Cc3ccccc3)C2=O)c1,146*,139*,159*,0,MEKK2wt confirm=86;MEKK2mut-MEK5=-24;MEKK3-MEK5 inh=93
CN(C)C(=O)Oc1cccc(OCc2n(C)c3ccccc3[n+]2C)c1,105,103,-2,0,
CCN1CCN(c2cc(N3CCCC3)c(F)cc2[N+](=O)[O-])CC1,114,159*,2,3,
CN(C)CCN=Cc1c(O)n(-c2cccc(C(F)(F)F)c2)c(=O)[nH]c1=O,-2.0*[inhibitor],2.0*[inhibitor],-20,0,MEKK2wt confirm=98;MEKK2mut-MEK5=4;MEKK3-MEK5 inh=101
Cc1ccc(CN2C3CCCC2CC(NC(=S)NCc2ccccc2)C3)cc1 (stereo not drawn),195*,110,62*,0,MEKK2wt confirm=140;MEKK2mut-MEK5=17;MEKK3-MEK5 inh=103
Cn1cccc1/C=C1/C(=O)NC(=S)N(Cc2ccc(F)cc2)C1=O,56*[inhibitor],88,-19,2,MEKK2wt confirm=98;MEKK2mut-MEK5=0;MEKK3-MEK5 inh=98
CCCCn1c(NS(=O)(=O)c2ccccc2)c(C(=O)OCC)c2nc3ccccc3nc21,91,100,-2,0,
Cc1c2ccncc2c(C)c2c1[nH]c1ccccc12,201*,72*[inhibitor],28*,2,MEKK2wt confirm=195;MEKK2mut-MEK5=58;MEKK3-MEK5 inh=105
COc1ccc(-c2[nH]ncc2CNC(C)Cc2ccsc2)c(F)c1 (stereo not drawn),115,101,10,11,
CC(C)(C)NC(=O)NC(=O)CN1CC=C(c2ccccc2)CC1,123,128,60*,0,
CN1CCN(c2nc3ccccn3c(=O)c2C=C2C(=O)N(C)C(=O)N(C)C2=O)CC1,111,135*,1,0,
CCOc1ccc(Br)c(C2(O)CC(C)N(C)CC2C)c1 (stereo not drawn),107,104,7,1,
COc1ccc(NC2=NCCCS2)cc1OC,103,100,1,4,
CCN1C[C@]2(COC)CC[C@H](O)[C@@]34C5C[C@H]6[C@H](O)C5[C@](O)(C[C@H]6OC)[C@@H]([C@H](OC)C23)[C@@H]14 (stereo partly drawn),110,105,4,0,
O=C(c1cc(F)ccc1F)C1CCCN(Cc2ccc3nonc3c2)C1 (stereo not drawn),113,103,3,0,
COc1ccc(CNCCc2cccc(F)c2)c2ccccc12,151*,113,16,0,MEKK2wt confirm=117;MEKK2mut-MEK5=10;MEKK3-MEK5 inh=103
CC/C(=N\Nc1ccccc1)c1c(O)[nH]c(=O)[nH]c1=O,94,94,-10,2,
CC(C)c1ccc(N2C(=O)NC(=O)/C(=C/C=C/c3ccco3)C2=O)cc1,60*[inhibitor],100,36,8,
CC/C(=N\Nc1cccc2ccccc12)c1c(O)[nH]c(=O)[nH]c1=O,36*[inhibitor],97,3,0,MEKK2wt confirm=89;MEKK2mut-MEK5=-14;MEKK3-MEK5 inh=95
CC(C)CCNC(=O)c1c(N)n(CC2CCCO2)c2nc3ccccc3nc12 (stereo not drawn),97,101,-5,0,
O=C1CN=C(c2cc([N+](=O)[O-])ccc2Cl)c2cc([N+](=O)[O-])ccc2N1,x,x,x,0,
CNC(=S)NC1CC2CCCC(C1)N2CC(C)C (stereo not drawn),89,88,-7,1,
